# According to the OligoGym collection:
# Target: DNAJC13
# Test: pooled miR-30 sensor sort-seq; sequence = guide strand
# Conditions: shRNA
# Further: reference of the scale not given here.
row,Sequence,sensor-assay potency score (higher = more potent)
1,TATCTTGTCCTTTTGTCTCTTC,0.492
2,TTGTCTCTAACATGCATCCGAT,-1.12
3,TTGATTATTTTTGTACTCGATG,-0.943
4,TTGAATTGCAGAACATATCCAG,0.63
5,TTGTGCTACTAATTCACTCTGC,0.635
6,TTAAGGAAGAGAATCAACCTAT,-0.138
7,TTTTCTACTTCTTTCTTCCAGG,-0.404
8,TAGACCAACAGTATCTGCTCGC,0.515
9,TTGTTGTGTAGAAACATGCCAG,-0.232
10,TACTAATTCACTCTGCTCCTTC,0.364
11,TTCAATTACATTGCTTTGCAGT,-0.243

# Target: DNAJC19
# Test: as above
# Conditions: shRNA
row,Sequence,sensor-assay potency score (higher = more potent)
1,TTTATTAGTGTATAAATTCTAA,-0.615
2,TTTAAAAGCATAATTCGTCGAT,0.123
3,TTTTTTAAAATTGTAGCTCTGA,0.364
4,TTCACTTTTAAATACAAGGTTC,-0.645
5,TAAAATTGTAGCTCTGAGGCAT,0.463
6,TAAACAAGAAAATTATACCAAG,-1.18
7,TAAATCTTTAGCTTCATTGATT,-0.54
8,TTCGTCGATGAGCATCTCTTAT,-1.36
9,TTGATATTGAGAACATTTCAGT,-0.702
10,ATGAACAATATTTCTATTCAGA,-0.967
11,TTAAAAGCATAATTCGTCGATG,-0.449
12,TTCAGTTTTGCTAACAGGGTTT,-0.256

# Target: DNAJC4
# Test: as above
# Conditions: shRNA
row,Sequence,sensor-assay potency score (higher = more potent)
1,TAGAAGGCTGTGATGATCCGAT,0.303
2,TCGCTCAGCTCCACAAAGCGGC,-1.13
3,TTGGGGGACTACCTGAGCGGAG,-1.16
4,TGCATCTGCTTCACCTTCCTGA,-0.639
5,TTGTCATGGACTGTGGTTCGTG,-0.505
6,TTGTCGCTCCTGCTGAAGGATG,-1.56
7,TAGCCGTTGTCGCTCCTGCTGA,-1.23
8,TTTGGTGGGCAGACTTGTCATG,-0.548
9,TTTGGGGGACTACCTGAGCGGA,-1.85
10,TTAACTTCCTCAGTGCTGGCAC,0.72
11,TTGTTTGTGTTGCTGCTGCCTC,-0.896
12,TTCATCCATGAAGTTAAGGTGC,-0.818

# Target: DNAJC8
# Test: as above
# Conditions: shRNA
row,Sequence,sensor-assay potency score (higher = more potent)
1,TTTATATACAGCTTGTTTGAAC,-0.768
2,TTGTCGTTTCCTTTCATGCATC,-1.33
3,TTGTCTGTTTATATACAGCTTG,-0.738
4,TTTCTTGAGCTTCAATCTCTTC,-0.98
5,TGTAACTTCAGGATCTATCTGA,0.809
